# Test results taken from PubChem BioAssay (NCATS).
# Inconclusive results are not listed. Values without a mark were called inactive. Activity calls are given as the source filed them. The call rests on the fitted dose curve; in most records, active means well fitted cell-killing curve with a large enough effect; inconclusive means small, poorly fitted or top-dose-only effect, or effect the other way; inactive means no such curve, though single readings can be large or run the other way.
# Experiment: Quantitative High-Throughput drug screen in 47 multiple myeloma cell lines against the NCATS MIPE library collection: AMO1_DSMZ cell viability assay (AID 1918927; further: nearly all actives have a fitted effect of over 30% in size)
# Details: AMO1 myeloma cells viability, CellTiter-Glo ATP luminescence, 48 h; series mostly up to 45.8 µM; viability, % of DMSO: at the top concentration
# From the text: PI: Beverly A. Mock Ph.D.
# Laboratory of Cancer Biology and Genetics,
# Center for Cancer Research, National Cancer Institute,
# National Institute of Health, Bethesda, Maryland
# Drug resistance and disease progression are common in multiple myeloma (MM) patients, underscoring the need for new therapeutic combinations. […] We hypothesized that effective combinations would reduce MYC expression and enhance p16 activity. […] These preclinical data identify potentially useful drug combinations for evaluation in drug-resistant MM and reveal potential mechanisms of combined drug sensitivity.
# Described herein is the primary MIPE qHTS used to cherrypick compounds. Validated compounds were then further tested for potential synergistic activiy.
# [1] Peat TJ, Gaikwad SM, Dubois W, Gyabaah-Kessie N, Zhang S, Gorjifard S, Phyo Z, Andres M, Hughitt VK, Simpson RM, Miller MA, Girvin AT, Taylor A, Williams D, D'Antonio N, Zhang Y, Rajagopalan A, Flietner E, Wilson K, Zhang X, Shinn P, Klumpp-Thomas C, McKnight C, Itkin Z, Chen L, Kazandijian D, Zhang J, Michalowski AM, Simmons JK, Keats J, Thomas CJ, Mock BA. Drug combinations identified by high-throughput screening promote cell cycle transition and upregulate Smad pathways in myeloma. Cancer Lett. 2023 Aug 1;568:216284. doi: 10.1016/j.canlet.2023.216284. Epub 2023 Jun 24. PMID: 37356470; PMCID: PMC10408729.
# SEQUENCE No. (e.g., 1, 2, 3, etc.); […] (e.g., Cells, Incubation, Reagent, etc.); VALUE and DESCRIPTION.
# 1; Cells; 5 uL; white, solid bottom 1536-well Greiner assay plate.
# 2; Compounds; 23 nL; Kalypsis pin tool (Wako USA) equipped with a 1536-well pin head to transfer to the assay plates.
# 3; Incubation; 48 hours; 37C incubation.
# 4; Reagent;5uL; CellTiter Glo (Promega).
# 5; Detector; 425V; Luminescence; Viewlux PerkinElmer.
# NOTES (numbers refer to Sequence numbers above)
# 1. The cell-based screening methods employed in this study were like those previously published. Briefly, the corresponding myeloma cell lines were screened in 1,536-well plates with 500 cells, 5-uL per well for inhibition of cell viability (assessed by measuring ATP levels with CellTiterGlo).
# 2. NCATS MIPE 4.0 library of approved and investigational drugs were added using the Kalypsis pin tool. Wells treated with DMSO only for 100% viability and media only wells for 0% viability were used as controls.
# 3. The assay plates were covered and incubated for 48 hours in a 37C, 5% CO2 incubator with controlled humidity.
# 4. After 48 hours, CellTilter-GloTM luminescent substrate mix (Promega) reagent was added to the assay plate and plates we incubated for 5 min at room temperature.
# 5. Signal was measured as median relative luminescence units on a ViewLux (PerkinElmer) multiplate reader.
# [1] Heske CM, Davis MI, Baumgart JT, Wilson K, Gormally MV, Chen L, Zhang X, Ceribelli M, Duveau DY, Guha R, Ferrer M, Arnaldez FI, Ji J, Tran HL, Zhang Y, Mendoza A, Helman LJ, Thomas CJ. Matrix Screen Identifies Synergistic Combination of PARP Inhibitors and Nicotinamide Phosphoribosyltransferase (NAMPT) Inhibitors in Ewing Sarcoma. Clin Cancer Res. 2017 Dec 1;23(23):7301-7311. doi: 10.1158/1078-0432.CCR-17-1121. Epub 2017 Sep 12. PMID: 28899971; PMCID: PMC6636827.
# Potency means the concentration at half of the fitted maximal effect.
SMILES,"viability, % of DMSO [%]",Potency
CN(C)N=Nc1nc[nH]c1C(N)=O,144,–
CN(C)CCN(C)C(=O)c1ccc(NC(=O)Nc2ccc(-c3nc(N4CCOCC4)c4ccn(CC(F)(F)F)c4n3)cc2)cc1,–,0.418 µM (active)
Cc1ccc2c(=O)c3cccc(CC(=O)O)c3oc2c1C,133,–
Cc1ccccc1C(=O)c1ccc(Nc2ccc(Br)cc2N)cc1Cl,–,0.833 µM (active)
CN1c2ccccc2C(=O)N2CCc3c([nH]c4ccccc34)C21 (stereo not given),114,–
NC1(C(=O)N[C@@H](CCO)c2ccc(Cl)cc2)CCN(c2ncnc3[nH]ccc23)CC1,–,1.87 µM (active)
O=C(CC12CC3CC(CC(C3)C1)C2)Nc1cccc2nc(NCCNCCO)ccc12,–,20.9 µM (active)
N=C1SC(=Cc2ccc(-c3ccc4c(c3)C(=O)NC4=O)o2)C(=O)N1c1ccc(Br)cc1,132,–
COc1c(C)c2c(c(O)c1CC=C(C)CCC(=O)O)C(=O)OC2,–,0.935 µM (active)
CC1=C(CC(=O)O)c2cc(F)ccc2C1=Cc1ccc(S(C)=O)cc1 (stereo not given),–,4.18 µM (active)
CCC(=O)NCC[C@@H]1CCc2ccc3c(c21)CCO3,117,–
CC(C)(F)C[C@H](N[C@@H](c1ccc(-c2ccc(S(C)(=O)=O)cc2)cc1)C(F)(F)F)C(=O)NC1(C#N)CC1,119,–
COc1ccc(-c2nc3ccc(C4=NNC(=O)CC4C)cc3[nH]2)cc1 (stereo not given),105,–
COc1ccc2c(c1)c(C1=C(c3c[nH]c4ccccc34)C(=O)NC1=O)cn2CCCN(C)C,–,14.8 µM (active)
CNC1CCC(N(Cc2cccc(-c3ccncc3)c2)C(=O)c2sc3ccccc3c2Cl)CC1 (stereo not given),–,18.7 µM (active)
Cc1cc(-c2ncc(CC(=O)Nc3ccc(-c4cnccn4)cn3)cc2C)ccn1,–,11.8 µM (active)
COC1CCC(C(=O)c2ccc3nc4c(cc3c2)CCCO4)CC1 (stereo not given),–,18.7 µM (active)
CC(=O)OCC(=O)[C@@]12OC(C)(C)O[C@H]1C[C@H]1[C@@H]3C[C@H](F)C4=CC(=O)C=C[C@]4(C)[C@@]3(F)[C@@H](O)C[C@@]12C,110,–
N#Cc1c(N(CC(=O)O)CC(=O)O)sc(C(=O)O)c1CC(=O)O,–,8.33 µM (active)
Cc1ccc(S(=O)(=O)OCC(=O)Nc2ccc(C(=O)O)c(O)c2)cc1,88.8,–

SMILES,"viability, % of DMSO [%]",Potency
CC(C)=CCCC(C)=CCCC(C)=CCCC(C)=CCCC(C)=CCCC(C)=CCCC(C)=CCCC(C)=CCCC(C)=CCO,110,–
OC[C@H]1O[C@@H](O[C@H]2[C@@H](O)[C@@](O)(CO)O[C@@H]2CO)[C@H](O)[C@@H](O)[C@@H]1O,91.9,–
COc1cc(C=CC(=O)O)ccc1O,101,–
Cc1nn(Cc2ccccc2Cl)c(C)c1CN(C)CC(O)COc1ccc(Cl)cc1 (stereo not given),117,–
CN(C)c1ccccc1CN1CCCN(Cc2ccccc2N(C)C)C1c1ccncc1,–,16.6 µM (active)
COc1cc2c(cc1OC)[C@@H]1Cc3ccc(OC)c(OC)c3CN1CC2,113,–
Oc1cc(O)cc(C=Cc2ccc(O)c(O)c2)c1,–,11.8 µM (active)
Cc1ccc2c(c1)c1c(n2CCc2ccc(C)nc2)CCN(C)C1,93.9,–
O=C1CCCC(=O)C1C(=O)c1ccc(C(F)(F)F)cc1[N+](=O)[O-],125,–
Cc1cc2c(cc1C1(c3ccc(C(=O)O)cn3)CC1)C(C)(C)CCC2(C)C,–,5.26 µM (active)
O=C1NC(=O)C(=Cc2ccc(-c3ccc(F)cc3O)o2)S1,–,3.32 µM (active)
CCN1CCN(c2ccc(Nc3cc(N(C)C(=O)Nc4c(Cl)c(OC)cc(OC)c4Cl)ncn3)cc2)CC1,140,–
O=C(Nc1ccc(OC(F)(F)F)cc1)c1sccc1NCc1ccnc2ccccc12,–,23.5 µM (active)
CCCCc1ccc(NS(=O)(=O)c2ccc(C)c(C(=O)N3CCN(c4cccc(C)c4C)CC3)c2)cc1,114,–
CN1CCN2c3ncccc3Cc3ccccc3C2C1 (stereo not given),105,–
CN1CC(=O)N2C(Cc3c([nH]c4ccccc34)[C@H]2c2ccc3c(c2)OCO3)C1=O (stereo not given in full),97.4,–
O=C(c1ccc(C(=O)N2CCC(N3CCCC3)CC2)c(Nc2ccccc2)c1)N1CCC(N2CCCC2)CC1,118,–
Nc1[nH]nc2nnc(-c3c(-c4ccccc4)nn4ccccc34)cc12,–,1.66 µM (active)
CC[C@H](NC(=O)[C@H](C)NC)C(=O)N1C[C@@H](O)C[C@H]1Cc1c(-c2[nH]c3cc(F)ccc3c2C[C@H]2C[C@H](O)CN2C(=O)[C@H](CC)NC(=O)[C@H](C)NC)[nH]c2cc(F)ccc12,–,4.69 µM (active)
Cc1cccc(Nc2nc(N[C@@H]3CCCC[C@H]3N)ncc2C(N)=O)c1,–,20.9 µM (active)
